The panel holds about 83,000 compounds, 20% with a hit somewhere; the sample as a whole holds those more often.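 Step 1: grow cells in 96-well plates. Step 2: add test compound at a single concentration. Step 3: incubate 48 h. Step 4: record percent growth.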 The source made the active and inactive calls. How the source made its calls: active means growth percent below 10; inactive means the rest.
How the values were obtained:
Experiment in all cases: NCI-60 one-dose screen, 48 h (100 = growth as untreated, 0 = no growth, -100 = all killed)
Details in all cases: 10 µM unless noted
NCI-H23 lung = tested on: NCI-H23 lung
NCI-H226 lung = tested on: NCI-H226 lung
NCI-H322M lung = tested on: NCI-H322M lung
HOP-62 NSCLC = tested on: HOP-62 NSCLC
NCI-H460 lung = tested on: NCI-H460 lung
HOP-92 NSCLC = tested on: HOP-92 NSCLC
NCI-H522 lung = tested on: NCI-H522 lung
A549/ATCC NSCLC = tested on: A549/ATCC NSCLC
786-0 renal = tested on: 786-0 renal
COLO 205 colon = tested on: COLO 205 colon

Measured: growth

CN(C)CC1C(=O)O[C@H]2[C@H]1CC/C(COC(=O)c1cc3ccccc3[nH]1)=C\CC[C@@]1(C)O[C@@H]21 (stereo not given in full)
active: HOP-92 NSCLC -63.8% | NCI-H522 lung -91.2% | 786-0 renal -81.6% | COLO 205 colon -63.9%
inactive: NCI-H23 lung 18.5% | NCI-H226 lung 23.8% | NCI-H322M lung 86.7% | HOP-62 NSCLC 43.4% | NCI-H460 lung 17.6% | A549/ATCC NSCLC 11.5%

COC(=O)CCC1=C(C)C2=NC1=CC1=NC(=CC3=NC(=Cc4[nH]c(/c(=C(/C)O)c4C)=C2)C(C(C)=O)=C3C)C(C)=C1CCC(=O)OC
inactive: NCI-H23 lung 99.8% | NCI-H226 lung 83.9% | NCI-H322M lung 102% | HOP-62 NSCLC 98.8% | NCI-H460 lung 103% | HOP-92 NSCLC 88.2% | NCI-H522 lung 98.8% | A549/ATCC NSCLC 88.6% | 786-0 renal 105% | COLO 205 colon 111%

O=C(c1ccccc1)N1N=C(c2ccccc2)CC1c1nnc2n(Cc3ccccc3)c(=O)c3c4c(sc3n12)CCCC4 (stereo not given)
inactive: NCI-H23 lung 116% | NCI-H226 lung 110% | NCI-H322M lung 89.4% | HOP-62 NSCLC 98% | NCI-H460 lung 107% | HOP-92 NSCLC 95.3% | NCI-H522 lung 91.6% | A549/ATCC NSCLC 89.3% | 786-0 renal 101% | COLO 205 colon 117%

COc1cccc(-c2nn(-c3ccccc3)cc2-c2ccnc(NCCCNC(=O)c3cccc(C(F)(F)F)c3)c2)c1
inactive: NCI-H23 lung 27.3% | NCI-H226 lung 13.3% | NCI-H322M lung 75.3% | HOP-62 NSCLC 48.3% | NCI-H460 lung 23.4% | 786-0 renal 29.8%
active: HOP-92 NSCLC 9.4% | NCI-H522 lung 0.301% | A549/ATCC NSCLC 8.6% | COLO 205 colon 9.99%

O=c1ssc(Cl)c1-c1ccccc1
inactive: NCI-H23 lung 99.5% | NCI-H226 lung 99.1% | NCI-H322M lung 105% | HOP-62 NSCLC 98.1% | NCI-H460 lung 99% | HOP-92 NSCLC 72.5% | NCI-H522 lung 112% | A549/ATCC NSCLC 106% | 786-0 renal 107% | COLO 205 colon 85.1%

CCCc1cc2c(=O)c(C(=O)OC)c[nH]c2cc1N(CC)CC
active: A549/ATCC NSCLC -20%
inactive: NCI-H23 lung 102% | NCI-H226 lung 81.7% | NCI-H322M lung 84.2% | HOP-62 NSCLC 90% | NCI-H460 lung 102% | HOP-92 NSCLC 111% | NCI-H522 lung 73.7% | 786-0 renal 101% | COLO 205 colon 119%

COC(=O)[C@H](CSC)N(C)C(=O)[C@@H]1CSSC[C@@H](NC(=O)c2nc3ccccc3cc2O)C(=O)NCC(=O)N1C
inactive: NCI-H23 lung 84.9% | NCI-H226 lung 87.5% | NCI-H322M lung 100% | HOP-62 NSCLC 82.2% | NCI-H460 lung 59.1% | HOP-92 NSCLC 132% | NCI-H522 lung 45.9% | A549/ATCC NSCLC 59.4% | 786-0 renal 111% | COLO 205 colon 16%

N=C1C(c2nc(-c3ccc(Br)cc3)cs2)=C(O)CN1Cc1cccnc1
inactive: NCI-H23 lung 81.9% | NCI-H226 lung 98.8% | NCI-H322M lung 50.2% | HOP-62 NSCLC 43.6% | NCI-H460 lung 66.7% | NCI-H522 lung 68.4% | A549/ATCC NSCLC 60.6% | 786-0 renal 35.2% | COLO 205 colon 87.5%
active: HOP-92 NSCLC -47.3%

O=[N+]([O-])c1ccc(OCCO)cc1
inactive: NCI-H23 lung 99.6% | NCI-H226 lung 99.7% | NCI-H322M lung 104% | HOP-62 NSCLC 101% | NCI-H460 lung 108% | HOP-92 NSCLC 81.2% | NCI-H522 lung 102% | A549/ATCC NSCLC 105% | 786-0 renal 109% | COLO 205 colon 107%

O=C(Nc1ccc(Cl)cc1)Nc1ccc(Cl)c(C(F)(F)F)c1
inactive: NCI-H322M lung 17.1% | HOP-62 NSCLC 11.3% | A549/ATCC NSCLC 13.3% | 786-0 renal 15.1%
active: NCI-H23 lung -15.5% | NCI-H226 lung 2.69% | NCI-H460 lung 0.218% | HOP-92 NSCLC -14.8% | NCI-H522 lung 3.9% | COLO 205 colon -73.8%

Cc1cc(O)c(C2=NN(c3ccc(S(N)(=O)=O)cc3)C(c3ccccc3Cl)C2)cc1Cl (stereo not given)
inactive: NCI-H226 lung 38.7% | NCI-H322M lung 48.3% | HOP-92 NSCLC 38.5% | A549/ATCC NSCLC 13%
active: NCI-H23 lung 2.15% | HOP-62 NSCLC -6.9% | NCI-H460 lung -36.2% | NCI-H522 lung -56.1% | 786-0 renal -66.3% | COLO 205 colon -92.1%

N[C@@H](CCCCNCC(=O)O)C(=O)O
inactive: NCI-H23 lung 95.1% | NCI-H226 lung 98.4% | NCI-H322M lung 110% | HOP-62 NSCLC 101% | NCI-H460 lung 103% | HOP-92 NSCLC 64.5% | NCI-H522 lung 96.3% | A549/ATCC NSCLC 101% | 786-0 renal 97.2% | COLO 205 colon 111%

CCN1C(=O)N(CC)C2Nn3c(s/c(=C4\C(=O)N(C)c5ccccc54)c3=O)=NC21 (stereo not given)
inactive: NCI-H23 lung 44.3% | NCI-H226 lung 78.9% | NCI-H322M lung 75% | HOP-62 NSCLC 58.4% | NCI-H460 lung 22.6% | HOP-92 NSCLC 75.5% | A549/ATCC NSCLC 49.3% | 786-0 renal 27.8%
active: NCI-H522 lung 0.903% | COLO 205 colon 8.23%

COc1ccc(-c2ccc3c(c2)sc2nc(-c4ccc(F)cc4)cn23)cc1
active: COLO 205 colon 1.69%
inactive: NCI-H23 lung 81.1% | NCI-H226 lung 80.8% | NCI-H322M lung 67.7% | HOP-62 NSCLC 66.3% | NCI-H460 lung 15.4% | HOP-92 NSCLC 65.8% | NCI-H522 lung 66.1% | A549/ATCC NSCLC 30% | 786-0 renal 76.2%

CCN(CC)CCN1CC(O)=C(c2nc(-c3ccc(Cl)cc3)cs2)C1=N
inactive: NCI-H23 lung 65.2% | NCI-H226 lung 99.2% | NCI-H322M lung 15.6% | NCI-H522 lung 49.8% | A549/ATCC NSCLC 46.8%
active: HOP-62 NSCLC -53.3% | NCI-H460 lung 8.48% | HOP-92 NSCLC -44.3% | 786-0 renal -68.5% | COLO 205 colon -58.3%

COc1ccc(N2CCN(c3nc(-c4cc(OC)c(OC)c(OC)c4)nc4ccccc34)CC2)cc1
inactive: NCI-H23 lung 81.1% | NCI-H226 lung 78.4% | NCI-H322M lung 91.4% | HOP-62 NSCLC 83.9% | NCI-H460 lung 87% | HOP-92 NSCLC 56.6% | NCI-H522 lung 55.1% | A549/ATCC NSCLC 80.5% | 786-0 renal 85.7% | COLO 205 colon 62.9%

COc1ccc2c(c1)CCCN2c1c2ccccc2nc2ccccc12
active: NCI-H460 lung 6.18% | NCI-H522 lung -0.944% | COLO 205 colon -16.8%
inactive: NCI-H23 lung 15.8% | NCI-H226 lung 12.6% | NCI-H322M lung 45.9% | HOP-62 NSCLC 33.2% | HOP-92 NSCLC 12.4% | A549/ATCC NSCLC 18.5% | 786-0 renal 28.9%

O=C1CCc2c(sc3[nH]c(=S)n(-c4ccc(OC(F)(F)F)cc4)c(=O)c23)C1
active: NCI-H460 lung 2.8% | HOP-92 NSCLC -10.3% | NCI-H522 lung 7.42%
inactive: NCI-H23 lung 14.1% | NCI-H226 lung 72.4% | NCI-H322M lung 90.5% | HOP-62 NSCLC 53.1% | A549/ATCC NSCLC 77.1% | 786-0 renal 99.8% | COLO 205 colon 99.2%

CCSC1=NC2C(N(CC)C(=O)N2CC)N1/N=C/C=C/c1ccccc1[N+](=O)[O-] (stereo not given)
active: NCI-H460 lung 1.33% | NCI-H522 lung -1.31% | COLO 205 colon 3.83%
inactive: NCI-H23 lung 21.9% | NCI-H226 lung 47.1% | NCI-H322M lung 31.2% | HOP-62 NSCLC 33.7% | HOP-92 NSCLC 19.8% | A549/ATCC NSCLC 19% | 786-0 renal 19%

C=CCNc1nc(NN2C(=O)c3cccc4cccc(c34)C2=O)nc(-n2cnc3ccccc32)n1
inactive: NCI-H23 lung 76.9% | NCI-H226 lung 51.8% | NCI-H322M lung 94.1% | HOP-62 NSCLC 60.4% | NCI-H460 lung 94.6% | HOP-92 NSCLC 16.5% | NCI-H522 lung 76.6% | A549/ATCC NSCLC 86.4% | 786-0 renal 89.2% | COLO 205 colon 103%

COc1ccc(N=C(c2ccccc2)C2C(=O)c3ccccc3C2=O)cc1
active: HOP-92 NSCLC -11.2%
inactive: NCI-H23 lung 99.4% | NCI-H226 lung 96.8% | NCI-H322M lung 105% | HOP-62 NSCLC 97% | NCI-H460 lung 96.4% | NCI-H522 lung 67% | A549/ATCC NSCLC 93.6% | 786-0 renal 97.3% | COLO 205 colon 102%

COc1ccc(OC)c2c1[nH]c(=O)c1c3ncccc3cn21
inactive: NCI-H23 lung 34.4% | NCI-H226 lung 32.2% | NCI-H322M lung 48.5% | HOP-62 NSCLC 31.7% | HOP-92 NSCLC 57.4% | NCI-H522 lung 29.7% | A549/ATCC NSCLC 13.5% | 786-0 renal 34.7% | COLO 205 colon 22.8%
active: NCI-H460 lung -3.99%

COc1cc(/C=C/C(=O)c2c(C)nc3ccccc3c2C)ccc1OCCCN1CCN(C(=O)c2ccco2)CC1
inactive: NCI-H23 lung 58.1% | NCI-H226 lung 63.2% | NCI-H322M lung 91.8% | HOP-62 NSCLC 91.5% | NCI-H460 lung 98.2% | HOP-92 NSCLC 70% | NCI-H522 lung 57.7% | A549/ATCC NSCLC 79% | 786-0 renal 85.9% | COLO 205 colon 99.1%

CN(C)c1ccc(-c2ccc3[nH]c(=O)nc(-c4ccccc4)c3c2)cn1
inactive: NCI-H23 lung 62.1% | NCI-H226 lung 66.6% | NCI-H322M lung 77.5% | HOP-62 NSCLC 63% | NCI-H460 lung 18.3% | HOP-92 NSCLC 59.1% | NCI-H522 lung 19.2% | A549/ATCC NSCLC 58.3% | 786-0 renal 44.5% | COLO 205 colon 37.1%

Cc1ccc(NS(=O)(=O)c2ccc3c(c2)C2OCCC2C(c2ccc(C(=O)C(C)C)cc2)N3)cc1C (stereo not given)
inactive: NCI-H23 lung 38.7% | NCI-H226 lung 45.3% | NCI-H322M lung 82.2% | HOP-62 NSCLC 70.3% | NCI-H460 lung 31.7% | HOP-92 NSCLC 74% | NCI-H522 lung 39.2% | A549/ATCC NSCLC 27.4% | 786-0 renal 58.9% | COLO 205 colon 30.8%

O=C1/C(=C/c2ccc(Br)cc2)C=C(c2ccccc2)N1CCc1ccccc1
active: NCI-H226 lung -1.06% | HOP-62 NSCLC -56.9% | HOP-92 NSCLC -13.9% | A549/ATCC NSCLC 8.19% | 786-0 renal -8.73%
inactive: NCI-H23 lung 40% | NCI-H322M lung 54.3% | NCI-H460 lung 25.6% | NCI-H522 lung 31.2% | COLO 205 colon 30.4%

COc1ccccc1NC(=O)N/C(N)=N/c1nc2ccccc2s1
inactive: NCI-H23 lung 33% | NCI-H226 lung 63.4% | NCI-H322M lung 41.6% | HOP-62 NSCLC 32.7% | NCI-H460 lung 10.1% | HOP-92 NSCLC 62.1% | A549/ATCC NSCLC 25.1% | 786-0 renal 40.2%
active: NCI-H522 lung 4.23% | COLO 205 colon -3.41%

Source: PubChem BioAssay (NCI)
